# Measurements taken from PubChem BioAssay AID1159580 (chemical genetic matrix, 2015).
# Where “and” joins values, the source holds several entries; their conditions need not be identical. Identical values can stand only once. The campaign covered roughly 5,500 compounds. About 2,000 (36%) were called active. Roughly 18% stayed inconclusive and do not appear here. Cut-off read from the data, not from the text of the source: active = normalized growth mostly below about 0.91 (no sharp cut-off); inconclusive = no clear call, values can overlap the other calls; inactive = mostly above about 0.92. The list shows a part of the results. Some compounds were tested as several samples or in several runs, with calls that do not always agree.
# Experiment: chemical genetic growth profiling, strain panel (AID 1159580);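 note: tested at 20 µM; growth read once vehicle control cultures reached saturation at 30 °C; 1 = growth at the plate median or of vehicle wells; lower values mean less growth of the strain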
# Settings: growth OD
structure (smiles),measurement,setting,value
CN1CCc2cccc3c2C1Cc1ccc(O)c(O)c1-3 (stereo not drawn),normalized growth,"S. cerevisiae deletion strains, locus YJR075W, strain HOC1, stronger effect = lower value",1 (inactive) and 0.35 (active)
same,normalized growth,"S. cerevisiae deletion strains, locus YKL009W, strain mrt4, stronger effect = lower value",1.01 (inactive)
same,normalized growth,"S. cerevisiae deletion strains, locus YKL068W, stronger effect = lower value",0.996 (inactive)
same,normalized growth,"S. cerevisiae deletion strains, locus YKL085W, strain MDH1 (second series), stronger effect = lower value",1 (inactive)
same,normalized growth,"S. cerevisiae deletion strains, locus YKL085W, strain MDH1, stronger effect = lower value",1 (inactive)
same,normalized growth,"S. cerevisiae deletion strains, locus YKL160W, strain elf1, stronger effect = lower value",0.871 (active)
same,normalized growth,"S. cerevisiae deletion strains, locus YKL190W, strain CNB1, stronger effect = lower value",1.01 (inactive)
same,normalized growth,"S. cerevisiae deletion strains, locus YKR001C, strain vps1, stronger effect = lower value",1 (inactive)
same,normalized growth,"S. cerevisiae deletion strains, locus YKR026C, strain gcn3, stronger effect = lower value",1.01 (inactive)
same,normalized growth,"S. cerevisiae deletion strains, locus YKR091W, strain srl3, stronger effect = lower value",0.993 (inactive)
same,normalized growth,"S. cerevisiae deletion strains, locus YLL001W, strain dnm1, stronger effect = lower value",0.967 (inactive)
same,normalized growth,"S. cerevisiae deletion strains, locus YLL026W, stronger effect = lower value",0.988 (inactive)
same,normalized growth,"S. cerevisiae deletion strains, locus YLL041C, strain sdh2, stronger effect = lower value",0.995 (inactive)
same,normalized growth,"S. cerevisiae deletion strains, locus YLR027C, strain aat2, stronger effect = lower value",0.918 (active)
same,normalized growth,"S. cerevisiae deletion strains, locus YLR039C, strain RIC1, stronger effect = lower value",1.04 (inactive)
same,normalized growth,"S. cerevisiae deletion strains, locus YLR058C, strain SHM2, stronger effect = lower value",1.01 (inactive)
same,normalized growth,"S. cerevisiae deletion strains, locus YLR102C, strain apc9, stronger effect = lower value",0.997 (inactive)
same,normalized growth,"S. cerevisiae deletion strains, locus YLR113W, strain HOG1, stronger effect = lower value",1.02 (inactive)
same,normalized growth,"S. cerevisiae deletion strains, locus YLR221C, strain rsa3, stronger effect = lower value",0.932 (inactive)
same,normalized growth,"S. cerevisiae deletion strains, locus YLR258W, strain gsy2, stronger effect = lower value",0.958 (inactive)
same,normalized growth,"S. cerevisiae deletion strains, locus YLR262C, strain YPT6 (second series), stronger effect = lower value",0.645 (active)
same,normalized growth,"S. cerevisiae deletion strains, locus YLR262C, strain YPT6, stronger effect = lower value",1.09 (inactive)
same,normalized growth,"S. cerevisiae deletion strains, locus YLR268W, strain sec22, stronger effect = lower value",1.01 (inactive)
same,normalized growth,"S. cerevisiae deletion strains, locus YLR320W, strain mms22, stronger effect = lower value",0.8 (active)
same,normalized growth,"S. cerevisiae deletion strains, locus YLR330W, strain CHS5, stronger effect = lower value",1.01 (inactive)
same,normalized growth,"S. cerevisiae deletion strains, locus YLR342W, strain FKS1 (second series), stronger effect = lower value",1.02 (inactive)
same,normalized growth,"S. cerevisiae deletion strains, locus YLR342W, strain FKS1, stronger effect = lower value",0.855 (active)
same,normalized growth,"S. cerevisiae deletion strains, locus YLR357W, strain rsc2, stronger effect = lower value",0.889 (inactive)
same,normalized growth,"S. cerevisiae deletion strains, locus YLR370C, strain arc18, stronger effect = lower value",0.96 (inactive)
same,normalized growth,"S. cerevisiae deletion strains, locus YLR371W, strain rom2, stronger effect = lower value",0.996 (inactive)
same,normalized growth,"S. cerevisiae deletion strains, locus YLR384C, strain iki3, stronger effect = lower value",1 (inactive)
same,normalized growth,"S. cerevisiae deletion strains, locus YLR418C, strain cdc73, stronger effect = lower value",1.01 (inactive)
same,normalized growth,"S. cerevisiae deletion strains, locus YML016C, strain PPZ1, stronger effect = lower value",1.01 (inactive)
same,normalized growth,"S. cerevisiae deletion strains, locus YML032C, strain rad52, stronger effect = lower value",0.99 (inactive)
same,normalized growth,"S. cerevisiae deletion strains, locus YML120C, strain ndi1, stronger effect = lower value",0.993 (inactive)
same,normalized growth,"S. cerevisiae deletion strains, locus YML124C, strain tub3, stronger effect = lower value",0.99 (inactive)
same,normalized growth,"S. cerevisiae deletion strains, locus YMR058W, strain fet3, stronger effect = lower value",0.573 (active)
same,normalized growth,"S. cerevisiae deletion strains, locus YMR078C, strain ctf18, stronger effect = lower value",0.988 (inactive)
same,normalized growth,"S. cerevisiae deletion strains, locus YMR125W, strain sto1, stronger effect = lower value",0.966 (inactive)
same,normalized growth,"S. cerevisiae deletion strains, locus YMR129W, stronger effect = lower value",1 (inactive)
same,normalized growth,"S. cerevisiae deletion strains, locus YMR205C, strain PFK2, stronger effect = lower value",0.93 (inactive)
same,normalized growth,"S. cerevisiae deletion strains, locus YMR223W, strain ubp8, stronger effect = lower value",0.994 (inactive)
same,normalized growth,"S. cerevisiae deletion strains, locus YMR231W, strain pep5, stronger effect = lower value",0.972 (inactive)
same,normalized growth,"S. cerevisiae deletion strains, locus YMR307W, strain GAS1, stronger effect = lower value",1.03 (inactive)
same,normalized growth,"S. cerevisiae deletion strains, locus YNL067W, strain RPL9B, stronger effect = lower value",0.998 (inactive)
same,normalized growth,"S. cerevisiae deletion strains, locus YNL071W, strain lat1, stronger effect = lower value",0.627 (active)
same,normalized growth,"S. cerevisiae deletion strains, locus YNL128W, strain TEP1, stronger effect = lower value",1.01 (inactive) and 0.937 (inactive)
same,normalized growth,"S. cerevisiae deletion strains, locus YNL153C, strain GIM3, stronger effect = lower value",1 (inactive)
same,normalized growth,"S. cerevisiae deletion strains, locus YNL175C, strain NOP13, stronger effect = lower value",0.96 (inactive)
same,normalized growth,"S. cerevisiae deletion strains, locus YNL183C, strain NPR1, stronger effect = lower value",0.984 (inactive)
same,normalized growth,"S. cerevisiae deletion strains, locus YNL197C, strain WHI3, stronger effect = lower value",0.931 (inactive)
same,normalized growth,"S. cerevisiae deletion strains, locus YNL209W, strain ssb2, stronger effect = lower value",0.808 (active)
same,normalized growth,"S. cerevisiae deletion strains, locus YNL224C, strain SQS1, stronger effect = lower value",1.05 (inactive)
same,normalized growth,"S. cerevisiae deletion strains, locus YNL233W, strain BNI4, stronger effect = lower value",1.01 (inactive)
same,normalized growth,"S. cerevisiae deletion strains, locus YNL248C, strain rpa49, stronger effect = lower value",0.858 (active)
same,normalized growth,"S. cerevisiae deletion strains, locus YNL250W, strain rad50, stronger effect = lower value",1.01 (inactive)
same,normalized growth,"S. cerevisiae deletion strains, locus YNL271C, strain bni1, stronger effect = lower value",0.985 (inactive)
same,normalized growth,"S. cerevisiae deletion strains, locus YNL298W, strain CLA4, stronger effect = lower value",0.992 (inactive)
same,normalized growth,"S. cerevisiae deletion strains, locus YNL307C, strain MCK1, stronger effect = lower value",0.991 (inactive)
same,normalized growth,"S. cerevisiae deletion strains, locus YNL322C, strain KRE1 (second series), stronger effect = lower value",1.01 (inactive)
same,normalized growth,"S. cerevisiae deletion strains, locus YNR049C, strain mso1, stronger effect = lower value",0.98 (inactive)
same,normalized growth,"S. cerevisiae deletion strains, locus YNR052C, strain pop2, stronger effect = lower value",0.987 (inactive)
same,normalized growth,"S. cerevisiae deletion strains, locus YOL006C, strain TOP1, stronger effect = lower value",0.926 (inactive)
same,normalized growth,"S. cerevisiae deletion strains, locus YOL012C, strain htz1",1.12 (inactive)
same,normalized growth,"S. cerevisiae deletion strains, locus YOL147C, strain pex11, stronger effect = lower value",0.992 (inactive)
same,normalized growth,"S. cerevisiae deletion strains, locus YOR001W, strain rrp6, stronger effect = lower value",0.944 (inactive)
same,normalized growth,"S. cerevisiae deletion strains, locus YOR061W, strain CKA2, stronger effect = lower value",1.02 (inactive)
same,normalized growth,"S. cerevisiae deletion strains, locus YOR069W, strain VPS5, stronger effect = lower value",1.01 (inactive)
same,normalized growth,"S. cerevisiae deletion strains, locus YOR070C, strain gyp1, stronger effect = lower value",0.864 (active)
same,normalized growth,"S. cerevisiae deletion strains, locus YOR080W, strain dia2, stronger effect = lower value",0.993 (inactive)
same,normalized growth,"S. cerevisiae deletion strains, locus YOR083W, strain WHI5 (second series), stronger effect = lower value",0.815 (active)
same,normalized growth,"S. cerevisiae deletion strains, locus YOR083W, strain WHI5, stronger effect = lower value",0.875 (active)
same,normalized growth,"S. cerevisiae deletion strains, locus YOR106W, strain vam3, stronger effect = lower value",0.607 (active)
same,normalized growth,"S. cerevisiae deletion strains, locus YOR136W, strain idh2, stronger effect = lower value",0.987 (inactive)
same,normalized growth,"S. cerevisiae deletion strains, locus YOR144C, strain elg1, stronger effect = lower value",0.998 (inactive)
same,normalized growth,"S. cerevisiae deletion strains, locus YOR184W, strain ser1, stronger effect = lower value",1.02 (inactive)
same,normalized growth,"S. cerevisiae deletion strains, locus YOR231W, strain MKK1, stronger effect = lower value",1.06 (inactive)
same,normalized growth,"S. cerevisiae deletion strains, locus YOR265W, strain rbl2, stronger effect = lower value",0.91 (active)
same,normalized growth,"S. cerevisiae deletion strains, locus YOR270C, strain vph1, stronger effect = lower value",0.597 (active)
same,normalized growth,"S. cerevisiae deletion strains, locus YOR290C, strain snf2, stronger effect = lower value",0.979 (inactive)
same,normalized growth,"S. cerevisiae deletion strains, locus YOR316C, strain cot1, stronger effect = lower value",0.992 (inactive)
same,normalized growth,"S. cerevisiae deletion strains, locus YPL051W, strain arl3, stronger effect = lower value",0.746 (active)
same,normalized growth,"S. cerevisiae deletion strains, locus YPL078C, strain atp4, stronger effect = lower value",0.988 (inactive)
same,normalized growth,"S. cerevisiae deletion strains, locus YPL106C, strain sse1, stronger effect = lower value",0.94 (inactive)
same,normalized growth,"S. cerevisiae deletion strains, locus YPL240C, strain hsp82, stronger effect = lower value",1.01 (inactive)
same,normalized growth,"S. cerevisiae deletion strains, locus YPL241C, strain CIN2, stronger effect = lower value",0.311 (active)
same,normalized growth,"S. cerevisiae deletion strains, locus YPL256C, strain CLN2, stronger effect = lower value",1.06 (inactive)
same,normalized growth,"S. cerevisiae deletion strains, locus YPR119W, strain clb2, stronger effect = lower value",0.994 (inactive)
same,normalized growth,"S. cerevisiae deletion strains, locus YPR141C, strain kar3, stronger effect = lower value",0.997 (inactive)
same,normalized growth,"S. cerevisiae deletion strains, locus YPR163C, strain tif3, stronger effect = lower value",0.986 (inactive)
same,normalized growth,"S. cerevisiae deletion strains, locus YPR167C, strain met16, stronger effect = lower value",0.998 (inactive)
same,normalized growth,"S. cerevisiae deletion strains, strain wtn01, stronger effect = lower value",1 (inactive)
same,normalized growth,"S. cerevisiae strains, strain wild type, stronger effect = lower value",1.01 (inactive)
